SMILES strings stand for the structures.

This is an account of results in ChEMBL document CHEMBL3433997, “St. Jude Leishmania screening dataset” (2016).

Common to all, as to type: functional
In test [1] the target is Solute carrier family 2, facilitated glucose transporter member 1 (Homo sapiens) (UniProt P11166). As to the kind of experiment: ST_JUDE_LEISH: Cytotoxicity at 2uM final concentration against transgenic Leishmania Mexicana promastigotes LmGLUT1 that are glucose transport deficient and complemented with the human glucose transporter GLUT1. Activity is measured by DNA content using SYBR green in vitro.
Solute carrier family 2, facilitated glucose transporter member 1 (Homo sapiens), sequence (P11166 whole entry): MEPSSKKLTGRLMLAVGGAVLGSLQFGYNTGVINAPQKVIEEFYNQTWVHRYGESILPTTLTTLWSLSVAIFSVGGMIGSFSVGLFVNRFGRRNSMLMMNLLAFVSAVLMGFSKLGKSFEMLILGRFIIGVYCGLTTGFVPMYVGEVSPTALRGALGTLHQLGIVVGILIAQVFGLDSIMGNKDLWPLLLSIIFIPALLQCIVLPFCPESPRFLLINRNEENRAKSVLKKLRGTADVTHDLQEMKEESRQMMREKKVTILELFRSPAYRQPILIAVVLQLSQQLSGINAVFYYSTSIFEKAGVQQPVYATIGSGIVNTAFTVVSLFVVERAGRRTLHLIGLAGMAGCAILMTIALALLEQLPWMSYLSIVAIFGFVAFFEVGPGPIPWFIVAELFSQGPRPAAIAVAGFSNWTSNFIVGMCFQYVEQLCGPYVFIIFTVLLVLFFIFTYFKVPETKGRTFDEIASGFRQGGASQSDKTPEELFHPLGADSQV

In test [2] the target is Hexose transporter 1 (Plasmodium falciparum) (UniProt O97467). As to the kind of experiment: ST_JUDE_LEISH: Cytotoxicity at 2uM final concentration against transgenic Leishmania Mexicana promastigotes LmPfHT that are glucose transport deficient and complemented with the Plasmodium falciparum hexose transporter. Activity is measured by DNA content using SYBR green in vitro.

The target of test [3] is Glucose transporter (Leishmania mexicana) (UniProt O61059). As to the kind of experiment: ST_JUDE_LEISH: Cytotoxicity at 2uM final concentration against transgenic Leishmania Mexicana promastigotes LmGT2 that are glucose transport deficient and complemented with the L. Mexicana glucose transporter 2. Activity is measured by DNA content using SYBR green in vitro.

Broadly, the inhibition is the relative decrease from the control value, in per cent. For the compound `CC(=O)N[C@H](C(=O)Nc1ccc(-c2ccc(-c3nc4cc(C(F)(F)F)ccc4[nH]3)cc2)cc1)C(C)C`, the values for the inhibition in test [1], in test [2] and in test [3] were 4.54%, 3.08% and 0.17%, respectively.
For `Nc1ncc(-c2cccc(OCc3ccccc3)c2)cc1-c1nnc2ccc(Cl)nn12` the same measures were 1.7%, 1.29% and 2.15%.
For `Oc1cc(Nc2ccnc3cc(-c4ccc(CN5CCCCC5)o4)ccc23)c(Cl)cc1F`, the inhibition in test [1] was 3.23%; in test [2], 6.46%; in test [3] it was 3.68%.
For `CC1CCC2(CC1)NC(N)=NC(=N)N2OCCCCCCCCO` (stereo not given) the same measures were 6.99%, 4.43% and 2.52%.
For `O=C(Nc1cccc(-c2ccc(-c3nc4cc(C(F)(F)F)ccc4[nH]3)cc2)c1)c1ccoc1` the same measures were -0.21%, 1.44% and 0.98%.
For `COc1cc(NC(=O)N2CCc3ccc(OCCC4CCCN4C)cc32)cc(C(F)(F)F)c1` (stereo not given), in that order: -0.5%, 0.15% and -0.48%.
Consider `Cc1[nH]c(C)c(-c2ccc(-c3ccc(C#N)cc3)nc2)c(=O)c1Br`, for which the inhibition in test [1] was 9.47%; in test [2], 10.2%; in test [3] it was 6.23%.
Regarding `CC(C)C(C(=O)Nc1ccc(S(=O)(=O)N(C)C)cc1)c1ccc(Cl)cc1` (stereo not given), the inhibition in test [1] is -2.78%; in test [2], -3.31%; in test [3] it was 0.19%.
For `Cn1cccc1C(=O)Nc1cccc(-c2nn3ccccc3c2-c2ccnc(Nc3ccc4c(c3)OCCO4)n2)c1`, in that order: 4.74%, 9.05% and -1.17%.
For `CCN(CC)CCCN(Cc1ccc(-c2ccc(C(F)(F)F)cc2)cc1)C(=O)Cn1c(SCc2cccc(F)c2F)cc(=O)c2ccccc21`, in that order: 2.74%, 2.63% and 2.46%.
In the case of `Cc1ccc(C(=O)Nc2ccc(Nc3ccnc4cc(-c5ccccn5)ccc34)cc2O)cc1`, the inhibition worked out at 7.39% in test [1], 10% in test [2] and 4.76% in test [3].
Consider `CCCCOc1ccc(C(O)C(CN2CCCCC2)c2ccccc2)cc1` (stereo not given), for which the inhibition in test [1] came out at 1.61%; in test [2], 1.36%; in test [3], 0.33%.
For the compound `COc1cccc2c(NCc3ccccc3)nc(NCCCN3CCCCC3C)nc12` (stereo not given), the values for the inhibition in test [1], in test [2] and in test [3] were 67.7%, 50.8% and 13.1%, respectively.
With `CCc1cc([C@H]2O[C@@H](n3cnc4c(NCC(c5ccccc5)c5ccccc5)nc(NCCNc5ccccn5)nc43)[C@H](O)[C@@H]2O)on1`, the inhibition is -1.61% in test [1], -0.53% in test [2] and -2.53% in test [3].
For `Cc1ccc(Nc2nc3cc(Nc4ccnc(Nc5cccc(CS(C)(=O)=O)c5)n4)ccc3o2)cc1`, in that order: 4.03%, 2.49% and 0.38%.
For `COc1ccc(-c2cccc(NC(=O)c3cccc(C#N)c3)c2)cc1CN1CCN(C)CC1` the same measures were 4.2%, 2.19% and 3.24%.
For `COc1ccc2ncc(Cl)c([C@@H](O)CN3CCC(NCc4cc5c(cn4)OCCO5)CC3)c2c1`, in that order: 9.54%, 10.5% and 1.19%.
With `CCN(CC)c1nc(Nc2cc(C)ccc2C)nc(Nc2ccccc2O)n1`, the figures for the inhibition in test [1], in test [2] and in test [3] were 4.16%, 5.53% and 4%, respectively.
In the case of `O=S(=O)(NCCN1CCCC1)c1ccc(-c2cccc(CNCCc3cccs3)c2)cc1`, the inhibition was determined as 5.24% in test [1], 5.07% in test [2] and 3.91% in test [3].
For `CC(C)Oc1ccc(N2CCN(CCCCNC(=O)c3ccc(NC(=O)c4ccc(Cl)cc4)cc3)CC2)c(OC(C)C)c1` the same measures were 1.62%, 2.05% and 1.44%.
For `O=c1cc(NCCCNCc2scc(I)c2I)[nH]c2ccccc12` the same measures were 4.34%, 5.49% and 4%.
For the compound `N#Cc1cnc2cc(-c3cnc(CNCCN4CCOCC4)s3)ccc2c1Nc1ccc(Oc2ccccc2)cc1`, the inhibition in test [1] was 1.96%; in test [2], 3.38%; in test [3] it was 1.64%.
For `O=C(COc1ccc(Cl)c(Cl)c1)NCCCCCN1CCCN(C(=O)Nc2cc(Cl)cc(Cl)c2)CC1`, in that order: 5.88%, -0.58% and 6.4%.
For `Cn1cc(C2CCN(CCCCCNC(=O)/C=C/c3ccc(Cl)c(Cl)c3)CC2)c2cc(O)ccc21`, in that order: 1.48%, 2.56% and 1.47%.
As for `O=[N+]([O-])c1ccc(Nc2nc(NCc3ccccc3)nc(N/N=C/c3ccccc3[N+](=O)[O-])n2)cc1`, the inhibition in test [1] is 2.21%; in test [2] it was -0.41%; in test [3], 0.43%.
For `Cc1ccoc1C(=O)Nc1cccc(-c2cccc(-c3nc4cc(C(F)(F)F)ccc4[nH]3)c2)c1` the same measures were 3.75%, 1.86% and -0.44%.
For `COc1c(CNCCCCCCNCc2cc(Cl)c3ccccc3c2OC)cc(Cl)c2ccccc12`, in that order: 1.94%, 7.04% and -0.2%.
For `COc1cc2c(cc1OC)CN(CCCCc1ccc(NC(=O)c3cc(Cl)cc(Cl)c3)cc1)CC2`, in that order: 4.58%, 4.95% and -0.56%.
As for `CCN(CC)CCCC(C)Nc1cc(C)nc2cc(Cl)ccc12` (stereo not given), the inhibition turned out to be 0.9% in test [1], 1.6% in test [2] and 0.08% in test [3].
`CC(CN1CCN(C)CC1)C(=O)Nc1cccc(-c2cccc(-c3nc4ccccc4[nH]3)c2)c1` (stereo not given): the values for the inhibition in test [1], in test [2] and in test [3] were 4.45%, 4.44% and 2.44%, respectively.
For `Cc1ccccc1C1CCN(C2CCC(NC(=O)/C=C/c3cccc(F)c3F)CC2)CC1` (stereo not given) the same measures were 5.69%, 4.6% and 6.25%.
For `O=C(/C=C/c1ccc(Cl)c(Cl)c1)NCC(CCCN1CCC(c2c[nH]c3ccccc23)CC1)c1ccccc1` (stereo not given), the inhibition in test [1] was 3.06%; in test [2], -1.36%; in test [3], 2.05%.
For `Cn1nccc1C(=O)NCCNCc1cccc(-c2cccc(-c3nc4cc(F)ccc4[nH]3)c2)c1` the same measures were 3.43%, 3.28% and 1.11%.
For `CN1CCN(Cc2ccc(-c3ccc4c(Nc5ccc(Oc6ccccc6)cc5)ccnc4c3)o2)CC1` the same measures were -0.9%, -0.3% and 0.49%.
As to `COc1ccc(NC(=O)NC2CCN(CCCCCNC(=O)/C=C/c3ccc(Cl)c(Cl)c3)CC2)cc1`, the figures for the inhibition in test [1], in test [2] and in test [3] were -1.04%, -0.81% and -2.52%, respectively.
